The source of these data is PubChem BioAssay.

The subject of assay [1] is XIP peptide (Xip251-270) binding. Kind of assay: small-molecule binders of XIP peptide, primary screen, biochemical, small-molecule microarray, fluorescence 635/667 nm, 0.1 µg/mL protein (AID 1182). The settings on record: fluorescent protein binding, 635 nm, higher = more signal, called active from +8 up or from −8 down.
The subject of assay [2] is XIP peptide (Xip251-270). Kind of assay: small-molecule binders of XIP peptide, primary screen, biochemical, small-molecule microarray, fluorescence 635/667 nm, 0.5 µg/mL protein (AID 1183). The settings on record: small-molecule microarray binding, fluorescence 635 nm; higher = more signal.
The nature of assay [3]: Plasmodium falciparum growth inhibition, primary screen, strain 3D7, DAPI fluorescence, 100 nL (AID 1184).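 Also: parasites grown inside human red blood cells in medium with human serum.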 The settings on record: P. falciparum 3D7 growth, 3 d, higher = more signal.
In assay [4] the target is Homeobox protein Hox-A13 (Mus musculus) (UniProt Q62424). The assay can be described thus: inhibitors of HoxA13-DNA binding, primary screen, biochemical, fluorescence polarization, labeled oligonucleotide (AID 1185). The settings on record: 15 min, higher = more signal, called active from +8 up or from −8 down.
Homeobox protein Hox-A13 (Mus musculus), sequence (Q62424 whole entry, looked up): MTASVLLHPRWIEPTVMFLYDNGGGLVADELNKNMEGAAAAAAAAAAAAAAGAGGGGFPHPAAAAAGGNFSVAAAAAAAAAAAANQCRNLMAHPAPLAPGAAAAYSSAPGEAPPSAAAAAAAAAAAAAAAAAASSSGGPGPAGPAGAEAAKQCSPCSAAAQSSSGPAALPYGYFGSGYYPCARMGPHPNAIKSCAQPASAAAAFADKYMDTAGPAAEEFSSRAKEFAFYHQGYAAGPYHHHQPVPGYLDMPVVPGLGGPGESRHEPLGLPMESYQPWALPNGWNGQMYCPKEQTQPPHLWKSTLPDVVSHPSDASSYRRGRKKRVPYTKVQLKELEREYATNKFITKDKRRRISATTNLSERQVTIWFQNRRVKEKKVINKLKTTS

Calls of active or inactive are those of the source.

Take `C#CCCCON=C1C[C@@H](O)[C@@H](O)[C@@H]2[C@@H]3C(=O)N(C(C)(C)C)C(=O)[C@@H]3CC[C@@H]12`: the figures for the composite z-score in assay [1] and in assay [2] were -0.0287 (inactive) and 0.109, respectively. Moreover, the results for the z-score in assay [3] and in assay [4] were -0.315 and -3.44 (inactive), respectively.
For `COC(=O)CC=C[C@@H](C)[C@@H](C=NOC[C@H]1O[C@H](c2ccccc2)C=C[C@@H]1Oc1ccc(OC)cc1)NS(=O)(=O)c1ccc(C)cc1` the same measures were -0.0195 (inactive), -0.827, -0.683 and -2.52 (inactive).
For `COC(=O)[C@@H]1CC[C@H](C)[C@@H](c2ccc(C)cc2)N1C(=O)c1ccc(C=NOCC[C@@H]2C=C[C@H](OC(C)=O)[C@@H](COC(C)=O)O2)cc1` the same measures were -0.425 (inactive), 0.484, -0.316 and -5.26 (inactive).
For `COC(=O)[C@H](C)NC(=O)CCC1CC(OC(=O)NCc2ccc3c(c2)OCO3)CC2(CCCC(COC(=O)NCC3CCCCC3)O2)O1` (stereo not given in full) the same measures were 0.655 (inactive), 0.555, -1.87 and -4.19 (inactive).
Take `CON=Cc1ccc(C(=O)N2[C@H](c3ccc(C)cc3)[C@@H](C)CC[C@H]2C(=O)OC)cc1`: the composite z-score in assay [1] is -0.288 (inactive); in assay [2] it was 0.488. For the same compound, the values for the z-score in assay [3] and in assay [4] were -0.141 and -3.49 (inactive), respectively.
With `CCC1=NOC(CCC2CC(OC(=O)NCc3cccc4c3OCO4)CC3(CCCC(COC(=O)NCCc4ccccc4OC)O3)O2)C1` (stereo not given), the composite z-score is 1.87 (inactive) in assay [1] and 0.357 in assay [2]. Further, the z-score was -0.95 in assay [3] and -6.1 (inactive) in assay [4].
For `CO[C@@H]1COC(=O)CC=C[C@@H](C)[C@H](OC)COC(=O)[C@@H](C)COC(=O)CC=C[C@H]1C` the same measures were -0.0671 (inactive), -0.497, 0.301 and 0.372 (inactive).
For `CO[C@H]1COC(=O)CC=C[C@@H](C)[C@H](OC)COC(=O)CCC[C@@H]1C` the same measures were -0.283 (inactive), -0.15, 0.0095 and -0.51 (inactive).
For `O=C1C=C[C@@H](O)[C@@H]2[C@@H]3C(=O)N(c4ccc(F)cc4F)C(=O)[C@@H]3CC[C@@H]12` the same measures were 0.25 (inactive), 0.165, 0.262 and 0.159 (inactive).
Turning to `CCCCC#C[C@@H]1C=C[C@H](Oc2cc(OC)c(OC)c(OC)c2)[C@@H](COC(=O)OCC)O1`, the composite z-score in assay [1] was 0.392 (inactive); in assay [2] it was 0.355. Moreover, the results for the z-score in assay [3] and in assay [4] were 0.421 and -5.07 (inactive), respectively.
On to `O=C1[C@H]2[C@H]3[C@H](O)[C@H](O)CC(=NOC[C@@H](O)COCc4ccco4)[C@@H]3CC[C@H]2C(=O)N1C[C@@H]1CCCO1`, for which the values for the composite z-score in assay [1] and in assay [2] were 0.0071 (inactive) and 0.791, respectively. The z-score is 0.965 in assay [3] and 0.515 (inactive) in assay [4].
For `CO[C@@H]1COC(=O)[C@@H](C)COC(=O)[C@@H](C)NC(=O)CC=C[C@@H]1C` the same measures were 0.0875 (inactive), 0.304, -1.52 and -0.701 (inactive).
For `C#CCCCON=C1C[C@@H](O)[C@@H](O)[C@@H]2[C@@H]3C(=O)N(CC)C(=O)[C@@H]3CC[C@@H]12` the same measures were 0.901 (inactive), 0.555, -0.0961 and -0.918 (inactive).
In the case of `COc1cccc([C@H]2Oc3ccc(OC)cc3C(=NOC[C@@H](C)[C@H](OCc3ccccc3)C(C)C)[C@@H]2O)c1`, the composite z-score in assay [1] was 0.305 (inactive); in assay [2] it was -0.724. In addition, the z-score in assay [3] is -0.157; in assay [4], -0.308 (inactive).
For `O=C1[C@H]2[C@H]3[C@H](O)[C@H](O)CC(=NOCc4ccccc4)[C@@H]3CC[C@H]2C(=O)N1C[C@@H]1CCCO1` the same measures were -0.308 (inactive), 0.625, -0.0671 and -1.49 (inactive).
For `CCOC(=O)[C@H](CC(C)C)NC(=O)CCC1CC(OC(=O)NCc2ccc3c(c2)OCO3)CC2(CCCC(COC(=O)NCC3CCCCC3)O2)O1` (stereo not given in full) the same measures were 0.269 (inactive), 0.0826, -1.77 and -6.18 (inactive).
For `O=C1C=C[C@@H](O)[C@@H]2[C@@H]3C(=O)N(C[C@@H]4CCCO4)C(=O)[C@@H]3CC[C@@H]12` the same measures were 0.179 (inactive), 0.119, 0.0136 and 0.112 (inactive).
Consider `CCOC(=O)[C@H](CC(C)C)NC(=O)CCC1CC(OC(=O)NCc2ccc3c(c2)OCO3)CC2(CCCC(COC(=O)NCC(c3ccccc3)c3ccccc3)O2)O1` (stereo not given in full), for which the figures for the composite z-score in assay [1] and in assay [2] were 0.717 (inactive) and -0.0305, respectively. Also, the z-score in assay [3] was -0.11; in assay [4], -6.66 (inactive).
For `C=CC[C@@H]1C=C[C@H](ON=C[C@@H](C)[C@H](OCc2ccccc2)C(C)C)[C@@H](CO)O1` the same measures were 0.142 (inactive), 0.256, 0.395 and -4.51 (inactive).
For `CO[C@H]1COC(=O)[C@@H](C)COC(=O)[C@@H](OCc2ccccc2)C=C[C@@H]1C` the same measures were 0.224 (inactive), 0.204, -0.66 and -0.618 (inactive).
